TDP1 cell noCPT = qHTS for Inhibitors of human tyrosyl-DNA phosphodiesterase 1 (TDP1): qHTS in cells in absence of CPT; DT40 Tdp1-/- hTDP1 cells, no CPT, ATP luminescence, 48 h; Potency, µM (titrated, usually from 46.2 µM), inactives show at the highest dose activity change, negative = growth inhibition, hits mostly inhibitors; 15% of 420,000 active; AID 686978, 2013; note: nearly all actives have a fitted effect of over 55% in size
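DT40 Tdp1-/-;hTDP1 cells, no CPT (DMSO vehicle only), 400 cells/well; compounds pin-transferred; ≥48 hr, 37 °C; CellTiter-Glo 30 min RT dark, luminescence read.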
DT40 TDP1 CPT = qHTS for Inhibitors of human tyrosyl-DNA phosphodiesterase 1 (TDP1): qHTS in cells in presence of CPT. AID 686979, 2013. chicken DT40 Tdp1-/-;hTDP1 cells + 20 nM CPT, ATP luminescence, 48 h. Potency, µM (titrated, usually from 46.2 µM), inactives show at the top dose activity change, negative = growth inhibition, usual class: inhibitors. 12% of 420,000 active; note: nearly all actives have a fitted effect of over 55% in size
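Chicken DT40 Tdp1-/- cells complemented with human TDP1, 400 cells/well, exposed to compounds plus 20 nM camptothecin for at least 48 h at 37 C; viability read as ATP content by CellTiter-Glo luminescence.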
HT1080NT lethal = qHTS for induction of synthetic lethality in tumor cells producing 2HG: qHTS for the HT-1080-NT fibrosarcoma cell line | HT-1080-NT fibrosarcoma viability, CellTiter-Glo ATP luminescence, 48 h | Potency, µM (titrated, usually from 46.1 µM), for the others: top-dose activity, negative = less viability, actives largely listed as cytotoxic | 1.6% of 360,000 active | AID 686970, 2013;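 note: NT is the 2HG producing partner of a matched IDH1 knockdown line; 0% = DMSO-treated cells and -100% = media-only wells without cells; nearly all actives have a fitted effect of over 55% in size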
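A 48-hour cytotoxicity screen used HT-1080-NT cells plated 2 hours before compound delivery. ATP-based CellTiter-Glo luminescence measured viability, normalized to DMSO and no-cell controls.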
KB-3-1 tox = qHTS assay for MDR1-selective chemotherapeutics: Primary screen using the parental adenocarcinoma cell KB-3-1; Potency, µM (top dose mostly 46.1 µM), actives largely listed as cytotoxic; 1.4% of 400,000 active; KB-3-1 viability, CellTiter-Glo ATP luminescence, 72 h; note: nearly all actives have a fitted effect of over 60% in size
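Luminescent ATP read-out (CellTiter-Glo) measures survival of drug-naive KB-3-1 cells after 72 h compound exposure at 37 °C. Titration series was screened from lowest to highest concentration, with DMSO vehicle plates as background controls.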
HT1080 IDH1KD tx = qHTS for induction of synthetic lethality in tumor cells producing 2HG: qHTS for the HT-1080-IDH1KD cell line. HT-1080 IDH1 knockdown viability, ATP luminescence, 48 h. Potency, µM (doses to about 46.1 µM), without a hit: at the top dose activity, negative = toxicity, usual class: cytotoxic. 2% of 360,000 active;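 note: 0% = DMSO wells and -100% = cell-free medium wells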
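Cytotoxicity counter-line: IDH1KD HT-1080, 48 h, CellTiter-Glo. Curves classed by r2, magnitude and activity.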
KB-V1 MDR tox = qHTS assay for MDR1-selective chemotherapeutics: Primary screen using the drug-selected MDR subline cells KB-V1. AID 1347076, 2019. 3.4% of 400,000 active. KB-V1 MDR cells viability, CellTiter-Glo, 72 h. Potency, µM (doses to about 46.1 µM), actives largely listed as cytotoxic; note: nearly all actives have a fitted effect of over 60% in size
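Readout: CellTiter-Glo luminescence, 10 min after addition. Cells: KB-V1 MDR subline, 72 h at 37 degrees C with compound. Analysis: corrected, normalized data fitted to concentration-effect curves.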
* marks the source's active call; other numbers are inactive results; i = inactive; u = inconclusive; x = not tested or not shown; ! = not active in a repeat. Sampled rows, rich in hits. Any-hit rate of the full collection: about 19%. Calls come from the whole dose curve; as a rule, active = well fitted curve in the direction sought with a large enough effect; inconclusive = small, poorly fitted or top-dose-only effect, or another doubt; inactive = no such curve, though single readings can be large; an effect the other way counts as inactive or inconclusive. Unless noted, % is set by controls: 0 for no effect and ±100 for the full control effect; potency is the fitted concentration of half-maximal effect.

SMILES	TDP1 cell noCPT	DT40 TDP1 CPT	HT1080NT lethal	KB-3-1 tox	HT1080 IDH1KD tx	KB-V1 MDR tox
O=C(C[C@H]1C[C@H](C(=O)N2CCOCC2)[C@@]2(CCC3CCCC3)c3[nH]c4cc(-c5ccco5)ccc4c3CCN2C1=O)NCc1cccc(C(F)(F)F)c1	u	16.4µM*	-29.7%	u	u	16.4µM*
CCN1CCN(c2cc(C)c3cc(NC(=O)CCC(=O)Nc4ccc(OC)c(OC)c4)ccc3n2)CC1	-23.0%	-1.1%	11.0%	i	-3.5%	i
COC(=O)c1ccc(C(C(=O)NCc2ccccc2)N(Cc2cccs2)C(=O)c2cnccn2)cc1 (configuration not stated)	16.4µM*	u	-6.2%	i	-17.0%	i
Cc1cc(C)c(C(=O)N(CCN(C)C)CC2CCCN(Cc3ccccc3F)C2)o1 (configuration not stated)	u	-25.2%	-1.6%	i	-7.5%	u
Cc1c(C(=O)Nc2cccc(Cl)c2)oc2ccc(S(=O)(=O)N3CCC4(CC3)OCCO4)cc12	18.4µM*	9.2µM*	-2.5%	u	-2.2%	4.11µM*
O=C(OCc1ccc([N+](=O)[O-])cc1)c1cc(S(=O)(=O)N2CCCCC2)ccc1N1CCOCC1	7.31µM*	14.6µM*	-5.8%	i	-3.9%	u
COCCCn1cc(CN2CC(N3CCN(CCO)CC3)CS2(=O)=O)nn1 (configuration not stated)	5.1%	-2.0%	7.0%	i	2.9%	i
Cc1sc2nc(CSCC(=O)Nc3c(F)cccc3F)[nH]c(=O)c2c1C	10.3µM*	11.6µM*	1.5%	u	7.1%	i
COc1ccccc1N1CCN(C(=O)c2ccc3[nH]c4c(c3c2)CCCC4)CC1	u	u	u	i	-29.1%	i
CC(=O)Nc1ccc(NC(=O)C(c2ccccc2)N2Cc3ccccc3C2=O)cc1 (configuration not stated)	1.9%	9.2%	x	x	x	x
Cc1ccccc1NC(=O)Cn1c(O)c(N=NC(=O)c2ccccc2O)c2ccccc21	5.8µM*	u	7.1%	i	11.6%	u
COc1ccc(NC(=O)c2cc([N+](=O)[O-])ccc2N2CCCC2)cc1	-4.9%	4.4%	-1.5%	u	2.5%	i
Cc1cccc(/C=N/NC(=O)c2cc3c(s2)-c2ccccc2CC3)c1	14.6µM*	16.4µM*	u	u	u	u
CC(Nc1cc(N2CCN(S(C)(=O)=O)CC2)ccc1[N+](=O)[O-])c1ccccc1 (configuration not stated)	16.4µM*	u	-1.2%	i	-4.5%	u
Cn1c(CNC(=O)c2ccc(F)cc2)nc2ccccc21	-27.9%	u	-1.5%	i	2.0%	i
Cc1cc(C(=O)N2CCN(C/C=C/c3ccccc3)CC2)cs1	-31.1%	2.8%	-2.9%	i	-5.6%	16.4µM*
O=C(NCC1Cc2cccc(-c3cnccn3)c2O1)c1ccc(F)c(Cl)c1 (configuration not stated)	-11.8%	-0.1%	x	x	x	x
Cc1cccc(OCCSc2nc(N)cc(N)n2)c1	20.6µM*	u	1.9%	u	2.1%	u
Cn1c(=N)n(CC(=O)c2ccc(Br)cc2)c2ccccc21	18.4µM*	20.6µM*	u	u	23.1µM*	i
COc1ccccc1C(=O)NCCn1cc(SCC(=O)Nc2ccccc2F)c2ccccc21	u	u	x	i	x	u
